Laboratory results as given in PubChem BioAssay.
The source made the active and inactive calls. Unless noted, how the calls were made is not given here.

Experiments:
[1] = test system: Wnt5a (protein binding on small-molecule microarray); assay: Wnt5a binders on small-molecule microarray, primary screen, biophysical, 635/667 nm fluorescence (AID 1142); details: 635 nm fluorescence, higher = more signal;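 further: fluorescence read at 667 nm with signal to noise per printed feature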
[2] = cell viability in Huh7 cells, primary screen, cytotoxicity control for HCV replication inhibitor project, CellTiter-Glo luminescence, basal, 48 h (AID 1143); details: Huh7 HCV replicon, higher = more signal, called active from +8 up or from −8 down;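 further: Huh7 hepatoma cells carrying a hepatitis C replication reporter with no stimulus; test concentration not given here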
[3] = P. aeruginosa biofilm formation inhibitors, primary screen, PAO1 strain, BacTiter-Glo luminescence, LB-PBS (AID 1144); details: 12 h, higher = more signal
[4] = CREB reporter modulators without forskolin, primary screen, cell-based, PC12, CRE-LacZ reporter, unstimulated (AID 1145); details: no forskolin, luminescence, 4.5 h, higher = more signal, called active from +8 up or from −8 down
[5] = CREB reporter modulators under forskolin, primary screen, cell-based, PC12, CRE-LacZ reporter, forskolin-stimulated (AID 1146); details: luminescence, 4.5 h, higher = more signal, called active from +8 up or from −8 down;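 further: PC12 cells with 6xCRE LacZ reporter stimulated by forskolin 10 µM; beta-galactosidase reporter signal reflecting CREB driven transcription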
[6] = molecular target: Streptavidin (Streptomyces avidinii) (UniProt P22629); assay: streptavidin binders on small-molecule microarray, primary screen, artefact control for SMM compound annotation, biophysical, 635/667 nm fluorescence (AID 1147); details: streptavidin binding, higher = more signal;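 further: signal reflects streptavidin binding to arrayed compounds as a control protein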
[7] = small-molecule binders of probe aInhba, primary screen, biochemical, small-molecule microarray, 635/667 nm fluorescence (AID 1148); details: higher = more signal;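 further: score merges 667nm spot fluorescence with signal-to-noise for antibody binding to printed compounds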
[8] = molecular target: Torsin-1A (Homo sapiens) (UniProt O14656); assay: torsin A binders from cell lysate, primary screen, small-molecule microarray, wild-type, 635/667 nm (AID 1149); details: COS7 hTOR1A-WT lysate, 635 nm fluorescence, higher = more signal
[9] = molecular target: Torsin-1A (Homo sapiens) (UniProt O14656); assay: small-molecule binders of mutant TOR1A in lysate, primary screen, cell lysate, small-molecule microarray, COS7 lysate, 635/667 nm fluorescence (AID 1150); details: COS7 hTOR1A mutant lysate, 635 nm fluorescence, higher = more signal;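 further: score pools 667 nm emission and signal to noise measuring lysate protein binding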
[10] = test system: Sonic hedgehog protein (Shh); assay: small-molecule binders of Shh protein, primary screen, biochemical, small-molecule microarray, 635/667 nm fluorescence (AID 1151); details: small-molecule microarray binding, 635 nm fluorescence; higher = more signal;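 further: Shh protein binding to compounds spotted on small-molecule microarray slides; score combines spot fluorescence intensity with signal-to-noise across triplicate slides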
[11] = E. coli DRC41 culture turbidity changes, primary screen, E. coli filamentation inducer project, strain DRC41, OD650, 48 h (AID 1152);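 further: E. coli MC1000 strain DRC41 lacking acrAB efflux pump and sulA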; details: E. coli DRC41 (acrAB sulA), higher = more signal, called active from +8 up or from −8 down
[12] = small-molecule binders of probe aLefty1, primary screen, biochemical, small-molecule microarray, 635/667 nm fluorescence (AID 1153); details: higher = more signal;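 further: score merges spot fluorescence with signal-to-noise ratio from the scanned slide images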
[13] = PSAC antagonists in infected red cells, primary screen, cell-based, P. falciparum Indochina, OD700, 1 h (AID 1154); details: P. falciparum Indochina infected RBC osmotic lysis, higher = more signal, called active from +8 up or from −8 down
[14] = PSAC antagonists in infected red cells, primary screen, cell-based, P. falciparum Indochina, OD700, 2 h (AID 1155);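 further: lysis reports solute entry through the parasite surface anion channel PSAC; channel blockers reduce lysis of infected cells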; details: P. falciparum Indochina infected erythrocytes, osmotic lysis OD700; higher = more signal, called active from +8 up or from −8 down
[15] = osmotic lysis modulators in infected erythrocytes, primary screen, PSAC antagonist project, cell-based, P. falciparum Indochina, OD700, 3 h (AID 1156); details: higher = more signal, called active from +8 up or from −8 down
[16] = PSAC antagonists in infected red cells, primary screen, cell-based, P. falciparum Indochina, OD700, 18 h (AID 1157); details: P. falciparum Indochina infected erythrocytes, osmotic lysis OD700, 18 h; higher = more signal, called active from +8 up or from −8 down
[17] = modulators of S6 phosphorylation in cells, primary screen, cell-based, A549, cytoblot, luminescence, serum-stimulated (AID 1158); details: A549 phospho-S6 cytoblot, 5 h, higher = more signal;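 further: serum-stimulated A549 lung adenocarcinoma cells; signal is phosphorylated S6 detected by cytoblot immunostaining with HRP secondary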
[18] = molecular target: NADPH oxidase 2 (Homo sapiens) (UniProt P04839); assay: NOX2-dependent H2O2 signal modulators, primary screen, NOX inhibitor project, cell-based, HEK293-NOX2, PMA-stimulated, Amplex Red fluorescence (AID 1159); details: 45 min, higher = more signal, called active from +8 up or from −8 down; further: test concentration not given here
[19] = molecular target: NADPH oxidase 4 (Homo sapiens) (UniProt Q9NPH5); assay: NOX4-dependent H2O2 signal modulators, primary screen, NOX inhibitor project, cell-based, HEK293-NOX4, tetracycline-induced, Amplex Red fluorescence (AID 1160); details: 45 min, higher = more signal, called active from +8 up or from −8 down
[20] = molecular target: NADPH oxidase 5 (Homo sapiens) (UniProt Q96PH1); assay: NOX5-dependent H2O2 signal modulators, primary screen, NOX inhibitor project, cell-based, HEK293-NOX5, Amplex Red fluorescence (AID 1161); details: HEK293-NOX5, ionomycin, 45 min, higher = more signal
Sequence of NADPH oxidase 5 (Homo sapiens) (Q96PH1 whole entry, looked up): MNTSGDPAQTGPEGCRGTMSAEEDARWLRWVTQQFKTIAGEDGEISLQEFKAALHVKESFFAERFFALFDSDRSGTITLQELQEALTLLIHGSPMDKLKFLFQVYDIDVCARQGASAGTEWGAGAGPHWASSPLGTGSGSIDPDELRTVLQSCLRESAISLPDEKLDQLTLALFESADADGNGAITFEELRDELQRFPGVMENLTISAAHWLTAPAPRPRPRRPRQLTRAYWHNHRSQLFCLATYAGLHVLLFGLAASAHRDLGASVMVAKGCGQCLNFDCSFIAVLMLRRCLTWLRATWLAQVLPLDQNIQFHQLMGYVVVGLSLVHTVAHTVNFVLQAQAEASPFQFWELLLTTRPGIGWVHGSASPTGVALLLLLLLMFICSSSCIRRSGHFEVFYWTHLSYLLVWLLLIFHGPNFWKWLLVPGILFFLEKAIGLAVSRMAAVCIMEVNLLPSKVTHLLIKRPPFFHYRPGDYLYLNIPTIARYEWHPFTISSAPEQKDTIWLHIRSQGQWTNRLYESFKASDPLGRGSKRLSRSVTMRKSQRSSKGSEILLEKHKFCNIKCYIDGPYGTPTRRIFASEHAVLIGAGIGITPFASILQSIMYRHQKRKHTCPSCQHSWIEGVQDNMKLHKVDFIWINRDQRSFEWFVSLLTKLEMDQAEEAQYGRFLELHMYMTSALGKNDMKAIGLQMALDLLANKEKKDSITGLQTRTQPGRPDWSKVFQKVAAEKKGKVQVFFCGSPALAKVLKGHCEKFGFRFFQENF

Sequence of NADPH oxidase 4 (Homo sapiens) (Q9NPH5 whole entry, looked up): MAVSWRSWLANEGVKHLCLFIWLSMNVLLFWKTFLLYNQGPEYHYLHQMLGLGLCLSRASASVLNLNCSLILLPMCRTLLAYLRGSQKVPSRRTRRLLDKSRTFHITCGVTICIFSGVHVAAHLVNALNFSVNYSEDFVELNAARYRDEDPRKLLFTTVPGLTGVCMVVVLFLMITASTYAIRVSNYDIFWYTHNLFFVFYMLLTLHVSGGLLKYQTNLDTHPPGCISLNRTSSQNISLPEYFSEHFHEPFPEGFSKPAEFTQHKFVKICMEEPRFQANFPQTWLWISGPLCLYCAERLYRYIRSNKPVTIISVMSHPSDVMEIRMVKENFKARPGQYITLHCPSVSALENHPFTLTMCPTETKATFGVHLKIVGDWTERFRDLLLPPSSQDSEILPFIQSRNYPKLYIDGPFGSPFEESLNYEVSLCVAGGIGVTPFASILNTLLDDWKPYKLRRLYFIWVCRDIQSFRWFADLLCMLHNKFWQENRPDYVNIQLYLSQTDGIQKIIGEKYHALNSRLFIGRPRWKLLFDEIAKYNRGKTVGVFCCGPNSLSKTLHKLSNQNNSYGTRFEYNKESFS
Sequence of NADPH oxidase 2 (Homo sapiens) (P04839 whole entry, looked up): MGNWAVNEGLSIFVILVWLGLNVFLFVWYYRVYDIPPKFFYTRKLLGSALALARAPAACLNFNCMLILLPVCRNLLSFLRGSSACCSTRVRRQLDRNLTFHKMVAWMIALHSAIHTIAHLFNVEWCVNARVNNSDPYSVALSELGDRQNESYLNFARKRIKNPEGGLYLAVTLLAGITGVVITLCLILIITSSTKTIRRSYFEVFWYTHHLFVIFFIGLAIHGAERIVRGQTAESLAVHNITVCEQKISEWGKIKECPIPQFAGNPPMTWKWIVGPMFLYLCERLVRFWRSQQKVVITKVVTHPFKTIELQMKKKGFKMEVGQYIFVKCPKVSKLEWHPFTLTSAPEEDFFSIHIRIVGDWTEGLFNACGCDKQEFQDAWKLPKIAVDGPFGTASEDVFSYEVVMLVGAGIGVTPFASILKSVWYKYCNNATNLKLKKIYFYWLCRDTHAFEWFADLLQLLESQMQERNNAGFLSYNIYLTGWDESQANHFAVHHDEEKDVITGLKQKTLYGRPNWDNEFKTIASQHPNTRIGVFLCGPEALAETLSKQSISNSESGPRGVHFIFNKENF
Sequence of Streptavidin (Streptomyces avidinii) (P22629 whole entry, looked up): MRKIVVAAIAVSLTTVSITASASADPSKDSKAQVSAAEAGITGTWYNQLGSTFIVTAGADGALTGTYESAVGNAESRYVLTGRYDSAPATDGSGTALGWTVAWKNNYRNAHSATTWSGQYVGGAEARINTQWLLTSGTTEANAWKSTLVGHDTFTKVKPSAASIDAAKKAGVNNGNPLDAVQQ
Sequence of Torsin-1A (Homo sapiens) (O14656 whole entry, looked up): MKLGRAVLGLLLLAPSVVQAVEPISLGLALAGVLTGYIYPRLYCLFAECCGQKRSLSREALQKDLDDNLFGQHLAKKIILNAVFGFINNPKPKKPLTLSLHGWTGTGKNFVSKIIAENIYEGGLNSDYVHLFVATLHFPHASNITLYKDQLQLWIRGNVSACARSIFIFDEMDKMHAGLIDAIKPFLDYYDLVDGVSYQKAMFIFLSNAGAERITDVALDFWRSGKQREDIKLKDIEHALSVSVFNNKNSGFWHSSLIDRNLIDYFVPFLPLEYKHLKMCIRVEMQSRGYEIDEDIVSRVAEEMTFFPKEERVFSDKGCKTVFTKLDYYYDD

Structure (SMILES)	composite z-score [1]	z-score [2]	z-score [3]	z-score [4]	z-score [5]	composite z-score [6]	composite z-score [7]	composite z-score [8]	composite z-score [9]	composite z-score [10]	z-score [11]	composite z-score [12]	z-score [13]	z-score [14]	z-score [15]	z-score [16]	z-score [17]	z-score [18]	z-score [19]	z-score [20]
C=CCOC(=O)[C@H]1[C@@H]2C(=O)O[C@@H](c3ccccc3)[C@@H](c3ccccc3)N2[C@@H](c2ccc(OCCOC(=O)[C@H]3C[C@H]4C(=O)N[C@@H](CCCCN(C)C)C(=O)N4[C@H]3c3ccc(O)cc3)cc2)[C@]12C(=O)Nc1ccccc12	0.468	-1.73 (inactive)	-0.063 (inactive)	-0.122 (inactive)	-0.322 (inactive)	-0.0375	0.0748	0.539	0.674	1.42	-0.558 (inactive)	1.13	-0.862 (inactive)	0.332 (inactive)	3.2 (inactive)	0.522 (inactive)	-0.259	2.21 (inactive)	1.05 (inactive)	0.576
O=C(N1CCOCC1)[C@@]1(CCS(=O)(=O)c2ccccc2)COC(c2ccc(OCCCO)cc2)=N1	-0.102	-0.963 (inactive)	0.585 (inactive)	0.148 (inactive)	1.58 (inactive)	-0.411	-0.374	0.385	0.65	-0.784	1.04 (inactive)	-0.356	23.8 (active)	9.6 (active)	1.75 (inactive)	1.3 (inactive)	-0.713	-1.79 (inactive)	0.44 (inactive)	-0.597
C=C(/C(=C/C[C@@H](OC(C)=O)c1ccccc1OCCO)c1cnc2ccccc2c1)C(C)C	0.515	-1.35 (inactive)	0.362 (inactive)	10.8 (active)	0.982 (inactive)	-0.02	0.167	0.72	0.0714	1.81	0.0675 (inactive)	-0.0428	11.6 (active)	2.53 (inactive)	1.82 (inactive)	1.04 (inactive)	0.458	-1.08 (inactive)	-1.28 (inactive)	-1.49
COCCOC(=O)N1C(=O)[C@@]2(c3ccccc31)[C@H](c1ccc(OCCO)cc1)N1[C@H](c3ccccc3)[C@H](c3ccccc3)OC(=O)[C@H]1[C@@H]2C(=O)NC[C@H](O)c1ccccc1	0.385	-1.49 (inactive)	0.109 (inactive)	0.891 (inactive)	10.1 (active)	0.258	0.268	1.19	0.662	2.04	-0.769 (inactive)	0.643	7.9 (inactive)	1.94 (inactive)	0.0925 (inactive)	0.728 (inactive)	-0.575	1.28 (inactive)	0.989 (inactive)	0.894
CC(C)CCC[C@@H](C)[C@H]1CC[C@@]2(C)C3=C(CC[C@]12C)[C@@]1(C)CC[C@H](OC(=O)c2ccc(N)cc2)C(C)(C)C1CC3 (stereo not given in full)	0.279	-0.793 (inactive)	-0.593 (inactive)	1.39 (inactive)	-0.391 (inactive)	0.143	-0.208	0.315	0.273	0.49	3.27 (inactive)	-0.278	-1.05 (inactive)	-1.26 (inactive)	-0.492 (inactive)	-2.86 (inactive)	1.93	-0.759 (inactive)	0.253 (inactive)	0.807
CC(C)NC(=O)[C@@H]1c2ccccc2C(=O)N(Cc2cc(C(F)(F)F)cc(C(F)(F)F)c2)[C@H]1c1ccc(CO)cc1	0.133	0.0274 (inactive)	0.71 (inactive)	0.0279 (inactive)	0.296 (inactive)	0.0544	0.136	0.275	0.0913	0.646	-0.464 (inactive)	0.358	1.54 (inactive)	0.349 (inactive)	-0.113 (inactive)	0.057 (inactive)	-0.167	0.513 (inactive)	0.349 (inactive)	-0.284
CC1(C)[C@@H]2CC(C(O)C3C=CC4C(=O)N(c5ccccc5)C(=O)C4N3Nc3ccccc3F)=C[C@@H]1C2 (stereo not given in full)	0.512	-2.69 (inactive)	-1.31 (inactive)	-0.826 (inactive)	-0.7 (inactive)	0.5	0.0291	0.233	0.541	0.625	0.446 (inactive)	0.43	1.83 (inactive)	0.194 (inactive)	-1.57 (inactive)	-0.786 (inactive)	0.586	0.318 (inactive)	0.0669 (inactive)	-0.156
COCCOC(=O)N1C(=O)[C@@]2(c3cc(C#CC4(O)CCCCCC4)ccc31)[C@H](C(=O)N1CCN(c3ncccn3)CC1)[C@H]1C(=O)O[C@H](c3ccccc3)[C@H](c3ccccc3)N1[C@@H]2c1ccc(O)cc1	0.521	-1.45 (inactive)	0.148 (inactive)	-0.375 (inactive)	0.505 (inactive)	-0.0314	0.0982	0.553	0.432	0.481	0.923 (inactive)	0.63	0.71 (inactive)	0.566 (inactive)	0.991 (inactive)	0.613 (inactive)	0.274	1.43 (inactive)	-1.31 (inactive)	1.49
O=C1C2C=CC(C(O)c3ccc(Br)cc3)N(Nc3ccccc3)C2C(=O)N1c1ccccc1 (stereo not given)	-0.0007	0.198 (inactive)	-0.95 (inactive)	0.24 (inactive)	0.35 (inactive)	1.47	0.147	-0.0004	-0.0172	-0.146	-1.78 (inactive)	0.305	8.27 (active)	1.8 (inactive)	0.244 (inactive)	1.25 (inactive)	-0.554	-1.82 (inactive)	-4.09 (inactive)	-2.39
